# In PubChem BioAssay (NCATS):
# Records with an inconclusive call do not appear. A call without a number means that no potency is given here. Calls of active or inactive are those of the source. The call rests on the fitted dose curve; in most records, active means well fitted inhibition curve with a large enough effect; inconclusive means small, poorly fitted or top-dose-only effect; inactive means flat fitted curve, though single readings scatter.
# Target: Calcium and integrin-binding protein 1 (Homo sapiens) (UniProt Q99828)
# Experiment: Primary qHTS for Identification of Calcium Integrin Binding Protein 1 (CIB1) Competitor (AID 1508620);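 further: GST tagged CIB1 binding a fluorescein labelled alphaIIb integrin peptide tracer; top concentration of the series differs between compounds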
# Conditions: CIB1-GST / FITC-alphaIIb peptide fluorescence polarization; series mostly up to 114 µM
# In short: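 Fluorescence polarization competition: CIB1-GST (1 uM final) preincubated with compound 15 min at room temperature, then FITC-labeled alphaIIb peptide (100 nM final) added for another 15 min. Polarization read at Ex 480/Em 540.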
# Calcium and integrin-binding protein 1 (Homo sapiens), sequence (Q99828 whole entry, looked up): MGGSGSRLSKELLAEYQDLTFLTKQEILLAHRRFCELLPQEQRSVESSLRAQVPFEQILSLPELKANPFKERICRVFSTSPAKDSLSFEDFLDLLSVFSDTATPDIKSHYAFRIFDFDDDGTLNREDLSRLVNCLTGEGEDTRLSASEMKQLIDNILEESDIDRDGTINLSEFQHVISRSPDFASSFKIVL
row,SMILES,Potency
1,CN1CCN(c2cccc(Nc3nn4c(=O)c5ccccc5nc4s3)c2)CC1,inactive
2,NC(=O)C1CCN(c2nc(-c3ccc4c(c3)OCCCO4)cs2)CC1,inactive
3,Cc1ccc(-c2ccc(=O)n(CC(=O)NCCCc3ccccc3)n2)cc1,inactive
4,COc1ccc(-c2ccc3ncnc(NCc4nc(C)cs4)c3c2)cc1OC,inactive
5,CCOC(=O)c1ccc(-c2ccc3ncnc(N(C)Cc4ccc(C)o4)c3c2)o1,inactive
6,CN(CC(=O)Nc1ccc(N2CCOCC2)cc1)Cc1cccc2ccccc12,inactive
7,Oc1cc(NCc2ccccc2)cc2cccnc12,inactive
8,O=S1(=O)N=C(Oc2ccccc2Br)c2ccccc21,inactive
9,Cc1ccnc(NC(=S)NC2CN(c3cccc(C(F)(F)F)c3)C2)c1,inactive
10,O=C1CCCC2=C1C(c1cccc(F)c1)N=C(Nc1nc3ccccc3o1)N2 (stereo not drawn),inactive
11,CC(C)(C)n1cnc2cc(C(=O)N3CCCCC3)ccc21,inactive
12,CC(C)(C)CNc1nc(C#N)nc(Nc2ccccc2)n1,inactive
13,CCOC(=O)C1CCN(C(=O)C(C)(C)NC(=O)Nc2ccc(N(C)C)cc2)CC1,inactive
14,CCc1c(C)nc2cc(-c3ccc(OC)c(OC)c3)nn2c1N1CCCC1,inactive
15,Cc1ccc(OCCn2c(CCNC(=O)c3ccccc3F)nc3ccccc32)cc1,inactive
16,Cc1cc2c(s1)c1cnn(Cc3ccccc3)c(=O)c1n2C,inactive
17,O=C1Nc2cccc(Cl)c2/C1=C\c1cc(Cl)c(O)c(Cl)c1,inactive
18,O=[N+]([O-])c1cc(C(F)(F)F)ccc1N1CCN(C(=S)Nc2cc(Cl)ccn2)CC1,inactive
